# Measurements reported in PubChem BioAssay.
# Assay: viability loss with induced miR-34 in A549 – imaging, A549 dox-inducible miR-34, nuclei and caspase counts, primary screen (AID 1347080); also: test concentration not given here
# Conditions: A549 miR-34 inducible, Hoechst nuclei count, 48 h; measured here: total cells without miR-34 induction
row,SMILES,cell count
1,CCCCCC(=O)OC[C@H](CO)OC(=O)CCCCC,5590
2,CN(C)c1cc(NC(=O)CNC(C)(C)C)c(O)c2c1C[C@H]1C[C@@H]3C(C(=O)C(C(N)=O)=C(O)[C@H]3N(C)C)C(=O)C1=C2O (stereo not given in full),9860
3,N#Cc1cc2c(OCC(O)CN3CCN(C(c4ccccc4)c4ccccc4)CC3)cccc2[nH]1 (stereo not given),1550
4,CC(C)(CCCCCCCCCCC(C)(C)CC(=O)O)CC(=O)O,6180
5,N[C@@H](Cc1ccc(O)c([N+](=O)[O-])c1)C(=O)O,6080
6,CCCCCCCCCCCCCCCCOC[C@@H](CO)SC(C)=O,5270
7,CCCCCCCCCCCCCCCC(=O)N[C@H](C)CO,6310
8,CCCCC[C@H](O)/C=C/[C@@H]1[C@@H](C/C=C\CCCCO)[C@@H](O)C[C@H]1O,6300
9,CC(C)OC(=O)CCC/C=C\C[C@@H]1[C@@H](/C=C/[C@H](O)CCc2ccccc2)[C@H](O)C[C@@H]1O,6410
10,CCCCC[C@H](O)/C=C/[C@H]1CCC(=O)[C@@H]1CCCCCCC(=O)O,5720
11,CC(C)(C)OC(=O)N1CCC(OCc2nc(-c3ccncc3)no2)CC1,5430
12,CC(C)OC(=O)CCC/C=C\C[C@@H]1[C@@H](/C=C/[C@H](O)C2Cc3ccccc3C2)[C@@H](F)C[C@@H]1O,5450
13,CC/C=C\C/C=C\C/C=C\C/C=C\CCCCCCC(=O)O,5150
14,CCCCC[C@H](O)/C=C/[C@@H]1[C@H]2C/C(=C\CCCC(=O)O)C[C@H]2C[C@H]1O,6660
15,CC(C)(O)c1ccccc1CC[C@H](SCC1(CC(=O)O)CC1)c1cccc(/C=C/c2ccc3ccc(Cl)cc3n2)c1,5280
16,O=C(O)CCCCCCC1C(=O)N(Cc2ccccc2)C(=O)N1NCC(O)C1CCCCC1 (stereo not given),6590
17,N=C(N)SCCC[C@H](N)C(=O)O,5970
18,CCCCCCCCCCCCCCCCCCCC(=O)NCCO,6100
19,O=C1OC2(c3ccc(O)cc3Oc3cc(Oc4ccc(O)cc4)ccc32)c2ccccc21 (stereo not given),6520
20,CCCCC(C)(C)[C@H](O)/C=C/[C@H]1CCC(=O)[C@@H]1C/C=C\CCCC(=O)O,6450

row,SMILES,cell count
1,CCCCCC/C=C\CCCCCCCC(=O)OCC,6150
2,CC1CCN=C(N)C1 (stereo not given),6410
3,COc1ccc(/C=C/C(=O)CC(=O)/C=C/c2cccc(O)c2OC)cc1O,3790
4,CCCCC/C=C\C/C=C\CCCCCCCC(=O)OCC(COC(=O)CCCCCCCCCCCCCCC)OC(=O)CCCCCCC/C=C\CCCCCCCC (stereo not given),5790
5,CCCCC/C=C\C=C\[C@H](O)CCCCCCCC(=O)O,5740
6,CCCCC[C@H]1/C=C/[C@@H]2[C@@H](C/C=C\CCCC(=O)O1)[C@@H](O)C[C@H]2O,4580
7,CCCCC[C@H](O)/C=C/[C@@H]1[C@@H](C/C=C\CCCCCC(=O)O)[C@@H](O)C[C@H]1O,6000
8,CCCCCC(=O)CC[C@H]1C=CC(=O)[C@@H]1C/C=C\CCCC(=O)O,5820
9,C[C@]12CC[C@@H]3c4cc(O)c(O)cc4CC[C@H]3[C@@H]1CC[C@@H]2O,5920
10,CCCCCCCCCCCCC/C=C/[C@@H](O)[C@H](CO)NC(=O)CCCCC,5910
11,CCCCCCCCCCCCCCCC(=O)SCCOP(=O)([O-])OCC[N+](C)(C)C,5890
12,O=C(O)CCC/C=C\C[C@H]1C(=O)C[C@@H](O)[C@@H]1/C=C/[C@@H](O)Cc1ccccc1,5900
13,CCCCCCCCCCCCCCCC(=O)OC[C@H](COP(=O)([O-])OCC[N+](C)(C)C)OC(=O)CCCCCCCC(=O)/C=C/C(=O)O,6100
14,CC(C)CC[C@@H](O)[C@@H](C)C1CCC2C3CC=C4C[C@@H](O)CC[C@]4(C)C3CC[C@@]21C (stereo not given in full),5530
15,CCCCC[C@H](O)/C=C/[C@@H]1[C@@H](C/C=C\CCCC(=O)N(CC)CC)[C@@H](O)C[C@H]1O,5610
16,CC(C)OC(=O)CCC/C=C\C[C@@H]1[C@@H](/C=C/C(F)(F)COc2ccccc2)[C@H](O)C[C@@H]1O,5630
17,CCCCCCCCCCOc1ccc(OCC(=O)Cn2cc(C(=O)OC)c3cc(C(=O)O)ccc32)cc1,6490
18,C=C1C(=O)O[C@H](CCCCCCCC)[C@H]1C(=O)O,5890
19,CCCCCCCCCCCC(=O)c1nc2ncccc2o1,5460
20,CCCCC[C@H](O)/C=C/[C@H]1[C@H](O)CC(=O)[C@@H]1C/C=C\CCCC(=O)NCCO,5420
